# In the library only some 0.25% were active in any assay of this set; here they are far more common.
# ERG Ets-DNA blk: blocks human ERG Ets domain binding to DNA; Potency, µM (titrated, usually from 76.9 µM), inactives show at the highest dose FP activity, negative = inhibition, hits mostly inhibitors; P11308; fluorescence polarization, His-ERG Ets domain / labelled DNA; actives 0.028% (n = 370,000); AID 624246; active = well fitted inhibition curve with a large enough effect in the polarisation, with a control signal flat; inconclusive = small, poorly fitted or top-dose-only effect, or effect the other way, or a change in a side signal; inactive = no such curve, though single readings can be large or run the other way; the % refers to the polarisation;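 also: polarization taken with two DNA probes labelled with fluorescein and Texas red; % of control where 0% means no effect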
#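 His-tagged ERG Ets domain (1 uM in the protein solution; 300mM KCl, 50mM Tris-HCl, 1mM EDTA, 1mM DTT, pH 7.5) received compound, then a probe mix of 5 nM fluorescein-DNA and 100nM Texas-615-DNA. Fluorescence polarization was read for both dyes.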
# Chronic BCR inh: chronic active BCR signaling inhibition. actives 0.05% (n = 340,000). ABC-DLBCL IkBa-CBG/CBR reporter, luminescence ratio, 4 h. AID 493014. Potency, µM (titrated, usually from 46.1 µM), for inactives: top-dose activity change, negative = inhibition, hits mostly inhibitors; active = well fitted inhibition curve with a large enough effect in the signal ratio, with a control signal flat, not every such curve was filed as active; inconclusive = small, poorly fitted or top-dose-only effect, or effect the other way, or a change in a side signal; the % refers to the signal ratio;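 also: plate controls were basal doxycycline-induced cells for no effect and cells given 10 µM MG132 for full effect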
#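 Concentration-response series (up to 46 uM) were applied to TMD8 dual-reporter cells for 4 h at 37C with doxycycline. Green/red ratio, after filter-overlap correction, defined %Activity; red signal alone was normalised to basal cells and zero luminescence.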
# Pin1 inhibitor: human Pin1 inhibition; actives 0.009% (n = 390,000); Potency, µM (top dose mostly 115 µM), without a hit: top-dose activity, negative = inhibition, actives largely listed as inhibitors; Pin1 FP peptide displacement, HiFluor488, 10 min; Q13526; AID 504891; active = well fitted inhibition curve with a large enough effect in the polarisation, with a control signal flat, not every such curve was filed as active; inconclusive = small, poorly fitted or top-dose-only effect, or effect the other way, or a change in a side signal; inactive = no such curve, though single readings can be large or run the other way; the % refers to the polarisation; also: % is scaled to controls: 0 for no effect and ±100 for the full control effect
# Tb PFK inh-1: blocks T. brucei phosphofructokinase | actives 0.17% (n = 330,000) | T. brucei PFK, ADP-Glo luminescence | Potency, µM (series often up to 57.5 µM), for the others: top-dose activity, negative = inhibition, actives largely listed as inhibitors | O15648;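 also: 0% = uninhibited 1x PFK enzyme wells and -100% = no-enzyme wells; nearly all actives have a fitted effect of over 60% in size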
#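 Compounds were pin-transferred as a titration series up to 57 uM into substrate buffer (0.5 mM F6P, 0.1 mM ATP, pH 8.0), then 1.25 nM PFK was added and reactions ran 45 min before ADP-Glo detection.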
# Tb PGK inh: inhibitors of T. brucei phosphoglycerate kinase; actives 0.043% (n = 380,000); Potency, µM (top dose mostly 57.5 µM), for the others: at the highest dose activity change, negative = inhibition, hits mostly inhibitors; AID 602233; P07378; PGK/GAPDH coupled, Kinase-Glo luminescence, 60 min; also: % is scaled to controls: 0 for no effect and ±100 for the full control effect; nearly all actives have a fitted effect of over 60% in size
# Target sequence (P07378 whole entry, looked up): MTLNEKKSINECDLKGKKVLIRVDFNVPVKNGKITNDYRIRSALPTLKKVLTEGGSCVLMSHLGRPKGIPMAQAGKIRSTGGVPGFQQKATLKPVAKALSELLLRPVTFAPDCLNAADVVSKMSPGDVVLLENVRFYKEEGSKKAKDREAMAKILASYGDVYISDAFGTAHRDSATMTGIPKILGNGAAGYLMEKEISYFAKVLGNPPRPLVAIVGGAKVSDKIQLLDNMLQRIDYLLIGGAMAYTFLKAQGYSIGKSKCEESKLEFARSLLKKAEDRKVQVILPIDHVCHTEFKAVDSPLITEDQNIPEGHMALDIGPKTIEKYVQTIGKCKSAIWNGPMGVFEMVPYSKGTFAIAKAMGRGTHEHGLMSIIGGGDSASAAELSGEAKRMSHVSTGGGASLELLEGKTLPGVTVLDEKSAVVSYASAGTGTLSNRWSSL
#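 Recombinant glycosomal PGK reaction used 1,3-bisphosphoglycerate generated in-well by GAPDH (100nM final) in 100mM TEA pH 7.6, 5mM MgCl2, 0.01% Tween-20. After 60 minutes at room temperature, ATP was read by Kinase-Glo Plus luminescence end-point.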
# TbPFK ATP: orthogonal confirmation of T. brucei phosphofructokinase inhibitors. Potency, µM (titrated, usually from 57.5 µM), inactives show top-dose inhibition. AID 504636. Tb PFK enzyme, ATP depletion, Kinase-Glo Plus luminescence. shares compounds with Tb PFK inh-1. actives 47% (n = 1,100); calls by dose curve; also: nearly all actives have a fitted effect of over 60% in size
# Tb PFK inh-2: validation of T. brucei phosphofructokinase inhibitors | shares compounds with Tb PFK inh-1 | actives 41% (n = 1,100) | AID 504637 | Potency, µM (highest dose often 57.5 µM), for the others: at the highest dose activity change, negative = inhibition, hits mostly inhibitors | purified T. brucei PFK, ADP-Glo luminescence, 45 min;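 also: plate controls were full PFK enzyme control for no effect and no enzyme control for full effect; nearly all actives have a fitted effect of over 60% in size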
# * = called active by the depositor; i = inactive; ? = inconclusive; nt = no result shown. Unless noted, calls follow the shape of the dose curve; as a rule, active = well fitted curve in the direction sought with a large enough effect; inconclusive = small, poorly fitted or top-dose-only effect, or another doubt; inactive = no such curve, though single readings can be large; an effect the other way counts as inactive or inconclusive. Potency is read from the fitted curve at half-maximal effect.
SMILES,ERG Ets-DNA blk,Chronic BCR inh,Pin1 inhibitor,Tb PFK inh-1,Tb PGK inh,TbPFK ATP,Tb PFK inh-2
COc1ccc(OC)c(C2=Nn3c(nnc3-c3ccccc3C)SC2)c1,nt,nt,16%,nt,nt,nt,nt
Cc1cc2c(s1)c1cnn(Cc3cccc(C)c3F)c(=O)c1n2C,nt,nt,20%,nt,nt,nt,nt
O=C(CSc1ccsc1[N+](=O)[O-])Nc1cc(F)ccc1F,0%,?,?,?,?,6.7µM*,?
C/C(=N\NC(=O)Cc1ccccc1)c1ccc(Br)s1,6%,5%,0%,-5%,7%,nt,nt
O=c1c(O)c(-c2cc(O)c(O)c(O)c2)oc2cc(O)cc(O)c12,3%,1%,?,8.5µM*,?,1.9µM*,3.8µM*
CCOC(=O)C/C(C)=N/NC(=O)CNc1cccc(Cl)c1C,0%,-9%,-6%,24µM*,10%,16%,-4%
CCCOc1ccc(/C(O)=C2/C(=O)C(=O)N(CCCn3ccnc3)C2c2ccc(C)o2)cc1 (stereo unspecified),-3%,2%,6%,?,6%,?,30µM*
Cc1cc2c(s1)c1cnn(Cc3c(F)ccc(F)c3F)c(=O)c1n2C,nt,nt,27%,nt,nt,nt,nt
Cc1ccc(-n2c(N)c(C(=O)N3CCCCC3)sc2=S)cc1,8%,1%,-1%,-8%,i,nt,nt
O=C(CSc1nc(-c2ccc(F)cc2)nc2c1Cc1ccccc1O2)Nc1cccc(C(=O)O)c1,1%,-9%,?,?,?,?,?
CCOC(=O)Cc1csc(-n2sc3ccccc3c2=O)n1,19%,-3%,3%,11µM*,-11%,?,?
C/C(=N/NC(N)=S)c1ccc(Br)s1,1%,20µM*,5%,-7%,2%,nt,nt
O=C1C=C(NCc2ccc(Cl)c(Cl)c2)C2(CCCCC2)O1,-1%,-1%,-3%,17µM*,-5%,6µM*,24µM*
Oc1cc2c(cc1O)[C@H]1c3ccc(O)c(O)c3OC[C@@]1(O)C2,-15%,?,-9%,?,?,?,?
COc1ccc(CN2CSC(=S)N(Cc3ccccc3)C2)cc1,4%,?,2%,-1%,-15%,nt,nt
CC1Cc2cc(/C(O)=C3/C(=O)C(=O)N(CCCn4ccnc4)C3c3cccc([N+](=O)[O-])c3)ccc2O1 (stereo unspecified),0%,-5%,-6%,11µM*,3%,6.7µM*,21µM*
COc1ccc(OC)c(-c2nnc3n2N=C(c2c(OC)cccc2OC)CS3)c1,nt,nt,1%,nt,nt,nt,nt
COc1ccc(OC)c(NC(=O)c2cc(-c3cc(C)ccc3O)n[nH]2)c1,5%,?,?,?,-10%,-19%,?
COc1cccc(C(=O)NNC(=O)Cc2ccc([N+](=O)[O-])cc2)c1,-2%,?,6%,?,-1%,?,?
CCOc1ccc(OCC(=O)Nc2ccc(S(=O)(=O)Nc3cc(C)nc(C)n3)cc2)cc1,-12%,1%,2%,4%,2%,nt,nt
COc1c(O)cc2oc(-c3ccc(O)cc3)cc(=O)c2c1O,9%,?,-1%,15%,-2%,nt,nt
CCN(CC)c1ccc(NC(=O)CSc2ccsc2[N+](=O)[O-])c(C)c1,1%,9%,?,?,-10%,?,-27%
O=C(COC(=O)C12CC3CC(CC(O)(C3)C1)C2)NCc1ccco1,nt,nt,-6%,nt,nt,nt,nt
Cc1ccc(NS(=O)(=O)c2ccc3c(c2)N(C)CCO3)cc1C,nt,nt,4%,nt,nt,nt,nt

# Source: PubChem BioAssay (National Center for Advancing Translational Sciences (NCATS))
